HTT-AS act: activates huntingtin-antisense promoter activity; HEK293 HTT-AS promoter firefly luciferase reporter, 24 h; response scale: percent change from vehicle, -100% = no light; AID 1508624; Potency, µM (highest dose often 57.5 µM), most hits filed as activators; actives 0.24% (n = 48,000); note: nearly all actives have a fitted effect of over 55% in size
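HEK293 cells carrying firefly luciferase reporters were seeded at 2,500 per well in Opti-MEM and cultured for 24 h. They were then treated with compounds at up to 57.5 uM final for 24 h at 37 degrees C before Dual-Glo luminescence readout.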
FH mod: Identification of activators of human fumarate hydratase by quantitative high-throughput screening; Fumarate hydratase, mitochondrial (Homo sapiens), P07954; FH coupled MDH/diaphorase resazurin fluorescence, 15 min; Potency, µM (top dose mostly 79.9 µM), actives largely listed as inhibitors; actives 0.22% (n = 54,000); AID 1347055, 2019; note: the screen sought activators but most active calls are inhibition curves; nearly all actives have a fitted effect of over 45% in size
NTMT1 inh: NTMT1 methyltransferase inhibition; Q9BV86; NTMT1 MTase-Glo SAH luminescence, purified enzyme; Potency, µM (doses to about 114 µM), usual class: inhibitors; actives 2.5% (n = 59,000); AID 1645870; note: nearly all actives have a fitted effect of over 65% in size
Target sequence (Q9BV86 whole entry, looked up): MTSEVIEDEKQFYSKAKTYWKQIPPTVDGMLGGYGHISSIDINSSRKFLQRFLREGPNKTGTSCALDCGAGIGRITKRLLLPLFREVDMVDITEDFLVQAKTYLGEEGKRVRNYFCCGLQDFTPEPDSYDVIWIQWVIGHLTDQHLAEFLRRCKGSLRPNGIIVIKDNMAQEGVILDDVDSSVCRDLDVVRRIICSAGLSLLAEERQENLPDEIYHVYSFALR
GPR32 ag: activates human resolvin D1 receptor GPR32 | CHO-K1 GPR32 beta-arrestin PathHunter luminescence, 90 min; zero percent set by DMSO-only wells | activation, % at 76.9 µM | actives 2.5% (n = 48,000) | AID 1346428;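 active = activation of at least 60% and not above a set upper limit, about 1 call in 100 departs from these limits; inconclusive = activation of 40% to 60%, or above that upper limit; inactive = activation under 40%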
Target sequence (O75388 whole entry, looked up): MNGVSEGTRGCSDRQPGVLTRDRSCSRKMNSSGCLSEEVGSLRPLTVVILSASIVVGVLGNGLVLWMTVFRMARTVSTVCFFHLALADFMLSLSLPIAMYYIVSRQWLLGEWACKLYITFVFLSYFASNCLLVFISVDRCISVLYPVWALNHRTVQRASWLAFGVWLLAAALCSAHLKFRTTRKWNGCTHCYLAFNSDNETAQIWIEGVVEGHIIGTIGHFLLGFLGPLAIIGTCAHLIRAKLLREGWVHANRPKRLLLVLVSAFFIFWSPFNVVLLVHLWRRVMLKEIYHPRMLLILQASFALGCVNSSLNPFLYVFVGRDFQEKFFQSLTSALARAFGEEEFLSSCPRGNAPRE
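Engineered CHO-K1 line co-expressing GPR32-ProLink and EA-beta-arrestin. Compound treatment lasted 90 min at 37 °C. Luminescence was recorded after 1 h with substrate at ambient temperature, relative to DMSO basal wells.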
HTT promoter inh: inhibitors of huntingtin promoter activity; Potency, µM (titrated, usually from 57.5 µM), usual class: inhibitors; actives 0.93% (n = 48,000); HEK293 HTT promoter firefly luciferase reporter, 24 h; note: nearly all actives have a fitted effect of over 50% in size
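HEK293 Fluc reporter, 2,500 cells/well, 24 h pre-culture; cpds up to 57.5 uM final, 24 h 37 degrees C; Dual-Glo, 10 min RT; normalized vehicle = 0%, zero RLU = -100%.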
Of the large screens only hits and unclear results are named; the others gave an inactive call; ! = not confirmed by another sample; [ ] = remark or other dose. Hits are enriched below; roughly 4.7% of the tested compounds scored in any of these assays. Unless noted, calls come from the whole dose curve; as a rule, active = well fitted curve in the direction sought with a large enough effect; inconclusive = small, poorly fitted or top-dose-only effect, or another doubt; inactive = no such curve, though single readings can be large; an effect the other way counts as inactive or inconclusive.

O=C(c1ccc2c(c1)N(Cc1ccccc1)C(=O)c1ccccc1S2(=O)=O)N1CCc2ccccc21	none
Cc1cc2c(s1)c1cnn(Cc3cc(F)c(F)cc3F)c(=O)c1n2C	none (no result: HTT-AS act, FH mod, GPR32 ag, HTT promoter inh)
COc1ccc(Cn2c(C(=O)O)c(CNCCc3ccco3)c3ccc(OC)cc32)cc1	none
CC1CCN(S(=O)(=O)c2ccc(C(=O)Nc3sc4c(c3C(N)=O)CC(C)(C)NC4(C)C)cc2)CC1	none
CCCCCNS(=O)(=O)c1ccc(N2CCCCS2(=O)=O)cc1	HTT promoter inh inconclusive
Cc1ccc(-c2nc3nc(C)cc(Nc4ccccc4O)n3n2)cc1	GPR32 ag 72
C[C@@H]1O[C@@H](O[C@H]2[C@@H](OC(=O)[C@]34CCC(C)(C)CC3C3=CCC5[C@@]6(C)C[C@H](O)[C@H](O[C@@H]7O[C@H](C(=O)O)[C@@H](O)[C@H](O)[C@H]7O)[C@@](C)(C(=O)O)C6CC[C@@]5(C)[C@]3(C)CC4)OC[C@H](O)[C@@H]2O)[C@H](O)[C@H](O)[C@H]1O[C@@H]1OC[C@@H](O)[C@H](O)[C@H]1O (some centres undefined)	none (no result: HTT-AS act, GPR32 ag, HTT promoter inh)
O=C(O)[C@H](O)c1ccccc1	none
O=S(=O)(NCc1nc2cccnc2n1Cc1ccccc1Cl)c1ccc(F)c(Cl)c1	HTT promoter inh inconclusive
O=S(=O)(NCC1CN(S(=O)(=O)c2c(F)cccc2F)C1)c1ccc2c(c1)OCCO2	none (no result: HTT-AS act, FH mod, GPR32 ag, HTT promoter inh)
CC(=O)c1ccc(NC(=O)c2nc(-c3ccccc3)n(-c3ccccc3)n2)cc1	none
O=C(Nc1ccc(Cl)c(Cl)c1)Nc1nnc(-c2cccnc2)s1	NTMT1 inh 22µM (no result: HTT-AS act, FH mod, GPR32 ag, HTT promoter inh)
Cc1ccc(NC(=O)CN2C(=O)N/C(=C\c3cccn3-c3ccc(C(=O)NS(C)(=O)=O)cc3)C2=O)cc1	NTMT1 inh 79µM (no result: HTT-AS act, FH mod, GPR32 ag, HTT promoter inh)
O=S1(=O)N=C(Oc2ccc3ccccc3c2)c2ccccc21	none (no result: HTT-AS act, FH mod, GPR32 ag, HTT promoter inh)
CCOC(=O)c1cc(-c2ccccc2)n(CCC(=O)Nc2cc(C)cc(C)c2)c1C	FH mod inconclusive, HTT promoter inh inconclusive
CSc1ccc(CCNc2ncnc3onc(C)c23)cc1	NTMT1 inh inconclusive, HTT promoter inh 1µM
COc1ccc(NC(=O)CCSc2nc(-c3ccc(OC)cc3)cc(C(F)(F)F)n2)cc1	none
Cc1ccccc1-c1nnc(C2CCN(S(=O)(=O)c3ccc(Cl)cc3)CC2)o1	HTT promoter inh 16µM
Nc1ccc(-c2nnc(NC(=O)Nc3ccc(Cl)c(Cl)c3)s2)cc1	none (no result: HTT-AS act, FH mod, GPR32 ag, HTT promoter inh)
CCOC(=O)c1cc(-c2ccccc2)n(CCC(=O)Nc2ccc(Cl)c(C(F)(F)F)c2)c1C	FH mod inconclusive, HTT promoter inh 22µM
CN(C)C/C=C/C(=O)Nc1cc2c(Nc3ccc(F)c(Cl)c3)ncnc2cc1O[C@H]1CCOC1	NTMT1 inh 3.2µM (no result: HTT-AS act, FH mod, GPR32 ag, HTT promoter inh)
CCN(CC)S(=O)(=O)c1ccc(C(=O)NC2CC(=O)N(c3ccc4c(c3)OCCO4)C2)cc1 (centres undefined)	none
CC(=O)Nc1ccc(NC(=O)c2nc(SCc3ccccc3C)ncc2Cl)cc1	GPR32 ag 65
CCOc1ccc(-n2c(SCC(=O)Nc3cc(C)ccc3C)nc3c([nH]c4ccccc43)c2=O)cc1	none
O=C(CCNS(=O)(=O)c1ccc2c(c1)CCN2C(=O)C1CC1)N1CCN(c2cccc(C(F)(F)F)c2)CC1	GPR32 ag 74, HTT promoter inh 28µM
O=C(CN1C(=O)N/C(=C\c2cccn2-c2cccc(C(=O)O)c2)C1=O)Nc1cccc(Cl)c1	NTMT1 inh 79µM (no result: HTT-AS act, FH mod, GPR32 ag, HTT promoter inh)
COc1ccc2cc1Oc1cc3c(cc1OC)CC[N+](C)(C)[C@H]3Cc1ccc(cc1)Oc1c(OC)c(OC)cc3c1[C@@H](C2)[N+](C)(C)CC3	NTMT1 inh 13µM
Cc1ccc(NC(=O)CSc2nc(-c3ccco3)cc(C(F)(F)F)n2)cc1C	HTT promoter inh inconclusive
COc1cc(OC)cc(-c2ccc3ncc4ccc(=O)n(-c5ccc(N6CCNCC6)c(C(F)(F)F)c5)c4c3c2)c1	NTMT1 inh 43µM, HTT promoter inh inconclusive (no result: GPR32 ag)
CCN(CC)CCCCn1c(-c2ccccc2)nc2c(NCc3ccccc3)nc(C)nc21	NTMT1 inh 89µM (no result: HTT-AS act, FH mod, GPR32 ag, HTT promoter inh)
Cc1ccc(CS(=O)(=O)c2ncc(Cl)c(C(=O)Nc3nc4ccc(F)cc4s3)n2)cc1	GPR32 ag 80, HTT promoter inh inconclusive
Cc1ccc(NCc2cccn2-c2nnc(N3CCCCCC3)s2)cc1	HTT promoter inh 7.9µM
COc1ccc(CCNC(=O)c2nc(SCc3ccccc3F)ncc2Cl)cc1OC	FH mod inconclusive, HTT promoter inh 18µM
COc1cc2c(cc1OC)[C@@H]1Cc3ccc(OC)c(OC)c3CN1CC2	none (no result: GPR32 ag)
CCOc1cc2ncc(C#N)c(Nc3ccc(OCc4ccccn4)c(Cl)c3)c2cc1NC(=O)/C=C/CN(C)C	NTMT1 inh inconclusive (no result: HTT-AS act, GPR32 ag, HTT promoter inh)
c1cn2cc(-c3ccc4cn[nH]c4c3)nc(Nc3ccc(N4CCOCC4)cc3)c2n1	NTMT1 inh 20µM (no result: HTT-AS act, GPR32 ag, HTT promoter inh)
CCOc1ccc(CCNc2ncnc3onc(-c4ccc(Cl)cc4)c23)cc1	HTT promoter inh 14µM
O=c1oc2c(O)c(O)cc3c(=O)oc4c(O)c(O)cc1c4c23	NTMT1 inh 3.5µM!, GPR32 ag inconclusive
Cc1ccc(Cl)cc1N1CCN(C(=O)CCNS(=O)(=O)c2ccc3c(c2)CCN3C(=O)C2CC2)CC1	HTT promoter inh inconclusive
CCOC(=O)c1ccc(NC(=O)COc2cccc3c(=O)n(C)ccc23)cc1	GPR32 ag 69, HTT promoter inh inconclusive
C/C(=C\C(=O)Nc1ccccc1C(=O)O)c1ccc2ccccc2c1	NTMT1 inh 28µM (no result: HTT-AS act, GPR32 ag, HTT promoter inh)
COc1ccc2cc1Oc1ccc(cc1)CC1c3cc(c(OC)cc3CCN1C)Oc1c(OC)c(OC)c(OC)c3c1C(C2)N(C)CC3 (centres undefined)	NTMT1 inh 40µM (no result: HTT-AS act, GPR32 ag, HTT promoter inh)
Cc1ccc(OCCSc2nc3ccccc3n2CC(=O)N2CCCCC2)cc1C	none
Cc1cc(NS(=O)(=O)c2ccc(NC(=O)Cc3ccc4ccccc4c3)cc2)no1	none (no result: HTT-AS act, FH mod, GPR32 ag, HTT promoter inh)
CC(C)Cn1cc(NC(=O)Nc2cccc(C(F)(F)F)c2)c2ccccc2c1=O	FH mod inconclusive, HTT promoter inh inconclusive
CCc1ccc(CNC(=O)c2ccc(NC(=O)N3CCSc4ncccc43)cc2)cc1	none
COc1ccc(N2CC(NC(=O)c3c(F)cccc3Cl)CC2=O)cc1OC (centres undefined)	none
CC(C)CS(=O)(=O)c1oc(-c2ccc(F)cc2)nc1S(=O)(=O)c1ccccc1	FH mod inconclusive, HTT promoter inh inconclusive
O=C(COc1ccc(Cl)cc1)OCc1cc(=O)n2nc(C3CCCCC3)sc2n1	none
Cc1cccc(NS(=O)(=O)c2ccc3c(c2)CCN3C(=O)C2CCC2)c1	HTT promoter inh 20µM
Cc1ccc(C)c(NS(=O)(=O)c2ccc3c(c2)CCCN3C(=O)C2CCC2)c1	HTT promoter inh inconclusive
CCOC(=O)C1CCN(C(=O)c2ccc3c(c2)sc2nc(-c4ccc(OC)cc4)cn23)CC1	NTMT1 inh 89µM
COc1ccccc1Nc1nn2c(=O)c3ccc(C(=O)NCCC4=CCCCC4)cc3nc2s1	HTT promoter inh 10µM
CCOc1ccc(N(CC)S(=O)(=O)N2CCCC(C(=O)NCc3ccccc3Cl)C2)cc1 (centres undefined)	HTT promoter inh inconclusive
Cc1ccc(C(=O)NCC(c2ccco2)S(=O)(=O)c2ccccc2)cc1C (centres undefined)	none
Cn1nc(-c2ccc(C(=O)Nc3ccc(OC(F)(F)F)cc3)cc2)c2ccccc2c1=O	HTT promoter inh 10µM
CC(=O)c1ccc(N2CCN(c3ncnc4onc(C)c34)CC2)cc1	NTMT1 inh inconclusive, HTT promoter inh 4.5µM
CCOC(=O)c1c(NC(=O)c2ccc(S(=O)(=O)N3CCCC(C)C3)cc2)sc2c1CC(C)(C)NC2(C)C (centres undefined)	HTT-AS act inconclusive, GPR32 ag 120

Screens (PubChem BioAssay)
